Pin1 inhibitor = qHTS Assay to Find Inhibitors of Pin1; AID 504891, 2011; Potency, µM (top dose mostly 115 µM), usual class: inhibitors; Pin1 FP peptide displacement, HiFluor488, 10 min; Peptidyl-prolyl cis-trans isomerase NIMA-interacting 1 (Homo sapiens), Q13526; 390,000 tested, 0.009% active; active means well fitted inhibition curve with a large enough effect in the polarisation, with a control signal flat, not every such curve was filed as active; inconclusive means small, poorly fitted or top-dose-only effect, or effect the other way, or a change in a side signal; inactive means no such curve, though single readings can be large or run the other way; the % refers to the polarisation
TDP1 inh = qHTS Assay for Inhibitors of Tyrosyl-DNA Phosphodiesterase (TDP1) | Potency, µM (series often up to 130 µM), most hits filed as inhibitors | Tyrosyl-DNA phosphodiesterase 1 (Homo sapiens), Q9NUW8 | recombinant TDP1, AlphaScreen DNA substrate cleavage | AID 485290, 2010 | 350,000 tested, 0.28% active; further: nearly all actives have a fitted effect of over 40% in size
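Steps: enzyme plus compound, 15 min RT; add biotin/phosphotyrosine-FITC oligonucleotide (15 nM final), react 5 min; add donor/acceptor beads (10 ug/ml final), 10 min; read AlphaScreen. Tdp1 at 1 nM final.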
PLK1 PBD block = qHTS for Inhibitors of PLK1-PDB (polo-like kinase 1 - polo-box domain): Primary Screen; Serine/threonine-protein kinase PLK1 (Homo sapiens), P53350; Plk1 PBD binding of FITC phosphopeptide, fluorescence polarization; Potency, µM, usual class: inhibitors; 360,000 tested, 2.8% active; AID 720504, 2013; further: series mostly up to about 57 µM; nearly all actives have a fitted effect of over 65% in size
ASM inhibitor = Inhibitors of Secretory Acid Sphingomyelinase (S-ASM): qHTS | AID 504937, 2011 | 340,000 tested, 0.006% active | placental ASM, HMU-PC fluorogenic substrate, 60 min | Sphingomyelin phosphodiesterase (Homo sapiens), P17405 | Potency, µM (series often up to 57.5 µM), most hits filed as inhibitors
Target sequence (P17405 47-631 limits assumed): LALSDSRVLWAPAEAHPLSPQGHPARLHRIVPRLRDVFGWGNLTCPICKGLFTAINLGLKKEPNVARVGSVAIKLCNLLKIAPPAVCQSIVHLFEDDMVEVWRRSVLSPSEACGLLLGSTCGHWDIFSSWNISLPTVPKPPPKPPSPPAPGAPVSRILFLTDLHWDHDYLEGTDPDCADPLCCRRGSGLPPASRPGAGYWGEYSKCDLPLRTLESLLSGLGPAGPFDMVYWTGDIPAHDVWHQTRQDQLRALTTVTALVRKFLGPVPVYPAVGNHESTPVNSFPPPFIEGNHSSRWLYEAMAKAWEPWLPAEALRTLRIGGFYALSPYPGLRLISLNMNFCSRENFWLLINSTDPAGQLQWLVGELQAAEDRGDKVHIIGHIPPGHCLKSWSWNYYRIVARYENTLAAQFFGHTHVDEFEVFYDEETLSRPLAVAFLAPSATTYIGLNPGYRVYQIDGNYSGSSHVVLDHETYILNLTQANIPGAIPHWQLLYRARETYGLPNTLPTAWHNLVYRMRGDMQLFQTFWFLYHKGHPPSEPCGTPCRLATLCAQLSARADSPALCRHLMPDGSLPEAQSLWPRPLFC
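qHTS format. ASM enzyme prepared from human placenta hydrolyses the fluorogenic substrate HMU-PC0 (9 uM final) over 60 min at 37 °C after a 10 min compound preincubation.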
Tb PFK block = qHTS Assay to Find Inhibitors of T. brucei phosphofructokinase; 330,000 tested, 0.17% active; AID 485367, 2010; T. brucei PFK, ADP-Glo luminescence; ATP-dependent 6-phosphofructokinase (Trypanosoma brucei brucei), O15648; Potency, µM (titrated, usually from 57.5 µM), hits mostly inhibitors; further: nearly all actives have a fitted effect of over 60% in size
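In TEA buffer at pH 8.0 with 5 mM MgCl2, enzyme (1.25 nM) converted F6P (0.5 mM) and ATP (0.1 mM) for 45 min at room temperature. ADP product was read by luciferase luminescence.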
VDR inh = Inhibitors of the vitamin D receptor (VDR): qHTS; 400,000 tested, 0.93% active; Vitamin D3 receptor (Homo sapiens), P11473; Potency, µM, usual class: inhibitors; VDR-SRC2-3 peptide fluorescence polarization, 2 h; AID 504847, 2011
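After 23 nl compound addition and a short centrifugation, plates sat for 2 hours at ambient temperature; polarization of fluorescence then indicated loss of VDR binding to peptide SRC2-3.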
Large screens that a line does not name were inactive; ! = a repeat was not active. The list is not random: actives were taken first. Their share in the collection is about 3.1%. Unless noted, the call rests on the fitted dose curve; in most records, active means well fitted curve in the direction sought with a large enough effect; inconclusive means small, poorly fitted or top-dose-only effect, or another doubt; inactive means no such curve, though single readings can be large; an effect the other way counts as inactive or inconclusive.

CCOC(=O)c1c(-c2ccc(F)cc2)csc1NC(=O)C1CCCO1 (stereo not drawn)	PLK1 PBD block 27µM, VDR inh inconclusive
Cc1nn2c(=O)cc(COC(=O)c3ccc(NC(=O)c4cccs4)cc3)nc2s1	none (no result: PLK1 PBD block, ASM inhibitor, Tb PFK block)
Cc1ccc(CNC(=O)c2cnc(N3CCCCC3)c3ccccc23)cc1	none (no result: PLK1 PBD block, ASM inhibitor, Tb PFK block)
COc1cc(/C=C2/SC(=S)N(Cc3ccccc3)C2=O)ccc1OS(C)(=O)=O	none (no result: TDP1 inh)
CC(C)C1=Nc2cccc3cccc(c23)N1	PLK1 PBD block 9.5µM
COc1ccc2[nH]c3c(c2c1)CCN1C(=O)C(CC(=O)NCc2ccco2)C[C@H](C(=O)N2CCOCC2)[C@@]31C (stereo partly drawn)	none
CCOC(=O)c1ccc(NC2=CC(c3ccc(O)c(OCC)c3)N(c3ccc(C(=O)OCC)cc3)C2=O)cc1 (stereo not drawn)	none (no result: PLK1 PBD block, ASM inhibitor, Tb PFK block)
CSc1ccc(/C=C(\C(=O)O)c2ccc(S(=O)(=O)N3CCCC3)s2)cc1	TDP1 inh 28µM
Nc1ccc(C(=O)O)c(O)c1	none
C=CCNc1ncnc2c1cnn2-c1ccc(Cl)cc1	PLK1 PBD block 21µM, VDR inh inconclusive
COc1cccc(CNC(=O)CN2N=C(c3ccc(C)cc3)CCC2=O)c1	none (no result: PLK1 PBD block, ASM inhibitor, Tb PFK block)
CCOc1ccc(CNCc2c(C(=O)O)c(C)n(Cc3ccc(F)cc3Cl)c2C)cc1	none (no result: PLK1 PBD block, ASM inhibitor, Tb PFK block)
CCOC(=O)c1c(NC(=O)c2cccs2)sc(C(=O)N(C)C)c1C	PLK1 PBD block 24µM, VDR inh inconclusive
COC(=O)c1ccccc1NC(=O)c1nc(S(=O)(=O)Cc2cccc(C)c2)ncc1Cl	VDR inh inconclusive (no result: PLK1 PBD block, ASM inhibitor, Tb PFK block)
Cc1ccc(NC(=O)CCCc2nnc3n(C)c(=O)c4sccc4n23)cc1F	none (no result: PLK1 PBD block, ASM inhibitor, Tb PFK block)
COC(=O)c1ccc(-c2ccc(C(c3c(C)[nH][nH]c3=O)c3c(C)[nH][nH]c3=O)o2)cc1	Pin1 inhibitor inconclusive, PLK1 PBD block 11.9µM, VDR inh 35.5µM
Cn1cncc1C#Cc1c(C=O)[nH]c2ccccc12	none
COc1ccc2[nH]c3c(c2c1)CCN1C(=O)C(CC(=O)NCc2ccc(OC)c(OC)c2)C[C@H](C(=O)N2CCCCC2)[C@@]31CCc1ccccc1 (stereo partly drawn)	Pin1 inhibitor inconclusive, PLK1 PBD block 21µM, VDR inh inconclusive
COC(=O)C1(C(=O)OC)CC2=C[C@H](CC2=O)Cc2ccccc2[C@@H]1C[N+](=O)[O-]	VDR inh 50µM! (no result: Pin1 inhibitor, PLK1 PBD block, ASM inhibitor, Tb PFK block)
CN=C(c1ccco1)n1c(=S)nc(-c2ccco2)n(C)c1=S	Pin1 inhibitor inconclusive, PLK1 PBD block 19µM, VDR inh inconclusive (no result: TDP1 inh)
CCN(CC)c1ccc(S(=O)(=O)Nc2cc(Cl)ccc2Cl)cc1NC(=S)NC(=O)C1CCCC1	PLK1 PBD block 9.5µM
COc1ccc(C2C(Oc3ccccc3)C(=O)N2c2cc(C)ccc2C)cc1OC (stereo not drawn)	none
CC(C)OCCCNC(=O)CN1CCN(Cc2ccccc2Cl)C1=O	PLK1 PBD block 3.4µM
O=C(CS(=O)c1ccc(C(F)(F)F)cc1[N+](=O)[O-])Oc1ccccc1 (stereo not drawn)	Pin1 inhibitor inconclusive, PLK1 PBD block 27µM
O=S1(=O)N=C(Oc2ccc3ccccc3c2)c2ccccc21	none (no result: PLK1 PBD block, ASM inhibitor, Tb PFK block, VDR inh)
O=C1C(Cl)=C(N2CCOCC2)C(=O)N1c1ccccc1Cl	VDR inh 45µM
COc1cccc(CNC(=O)C2CCN(S(=O)(=O)c3c(C)nn(C)c3C)CC2)c1	PLK1 PBD block 27µM
CCOC(=O)c1c(-c2ccc3ccccc3c2)csc1NC(=O)CCCC(=O)O	PLK1 PBD block 24µM
O=C(OCC#CCSc1nnc(-c2cccc3ccccc23)s1)c1cccs1	none (no result: Pin1 inhibitor, TDP1 inh, PLK1 PBD block, ASM inhibitor, VDR inh)
O=C(NCC1CCCO1)c1ccccc1NS(=O)(=O)c1ccc(Br)s1 (stereo not drawn)	PLK1 PBD block 24µM (no result: TDP1 inh, Tb PFK block)
COc1ccc2[nH]c3c(c2c1)CCN1C(=O)C(CC(=O)NCCc2ccccn2)C[C@H](C(=O)N2CCOCC2)[C@@]31CCC1CCCC1 (stereo partly drawn)	PLK1 PBD block 30µM, VDR inh inconclusive
Clc1ccccc1-c1nc(Nc2ccncc2)c2ccccc2n1	VDR inh 35µM (no result: Pin1 inhibitor, TDP1 inh, PLK1 PBD block, ASM inhibitor, Tb PFK block)
O=C(O)c1cccc(-n2cccc2/C=C2/NC(=O)N(Cc3ccccc3F)C2=O)c1	TDP1 inh 2.8µM

From PubChem
